Measured values published in PubChem BioAssay (NCI).
About 79,000 compounds went through this panel and 15% of them were active in at least one assay; those are over-represented in the sample as a whole. Activity calls are given as the source filed them. Rule as the data show it: active = growth inhibition above about 70%; inactive = the rest.

Legend:
[1] = NCI Yeast Anticancer Drug Screen. Data for the rad52 strain (AID 147);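 also: 0% = growth of vehicle-treated control cultures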; settings: S. cerevisiae rad52 mutant growth inhibition, stronger effect = higher value
Summary of the method: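 Growth of repair-deficient yeast cells was compared between compound-treated and vehicle-treated cultures to give percent inhibition.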

[2] = NCI Yeast Anticancer Drug Screen. Data for the wt1 strain (AID 149);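 also: 0% = growth of vehicle-treated wt1 cultures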; settings: S. cerevisiae wt1 strain (SPY 50644) growth inhibition, stronger effect = higher value
Summary of the method: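 Measured: growth of wt1 yeast under compound versus vehicle treatment, reported as inhibition.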

[3] = NCI Yeast Anticancer Drug Screen. Data for the rad50EPP+ strain (AID 151);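 also: 0% = growth of vehicle-treated control cultures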; settings: S. cerevisiae rad50 mutant strain, stronger effect = higher value
Summary of the method: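 Measured: growth inhibition of rad50EPP+ yeast. Reference: vehicle-treated controls. Screen uses strains with defined genetic alterations in DNA damage repair or cell cycle control.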

[4] = NCI Yeast Anticancer Drug Screen. Data for the rad50 strain (AID 155);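 also: 0% = growth of vehicle-only cultures of the same strain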; settings: S. cerevisiae rad50 strain growth inhibition, stronger effect = higher value
Summary of the method: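 Growth of the mutant yeast was measured after compound exposure and referenced to vehicle-treated cultures.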

[5] = NCI Yeast Anticancer Drug Screen. Data for the mec2-1 strain (AID 157); settings: S. cerevisiae mec2-1 strain, stronger effect = higher value
Summary of the method: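 Compounds were applied to mec2-1 yeast cells. Their growth was then compared with that of vehicle-treated cultures to give growth inhibition.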

[6] = NCI Yeast Anticancer Drug Screen. Data for the rad14 strain (AID 159);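 also: 0% = growth of vehicle-treated control cultures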; settings: S. cerevisiae rad14 strain growth inhibition, stronger effect = higher value
Summary of the method: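 Here, inhibition of yeast growth was measured after compound exposure, using a strain with a genetic defect in DNA damage repair and vehicle-treated cultures as the reference.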

[7] = NCI Yeast Anticancer Drug Screen. Data for the sgs1 mgt1 strain (AID 161);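 also: 0% = growth of cultures given vehicle only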; settings: S. cerevisiae sgs1 mgt1 strain, stronger effect = higher value
Summary of the method: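 Percent growth inhibition was derived by comparing compound-exposed mutant yeast with vehicle-exposed cultures. The strain carries alterations in DNA damage repair.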

[8] = NCI Yeast Anticancer Drug Screen. Data for the CLN2oe strain (AID 163);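 also: 0% = growth of vehicle-only control cultures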; settings: S. cerevisiae CLN2oe strain, stronger effect = higher value
Summary of the method: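 Cells of an engineered yeast line with disturbed cell-cycle regulation are treated with compound. Inhibition of growth is then calculated relative to the vehicle-treated reference.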

[9] = NCI Yeast Anticancer Drug Screen. Data for the cln2 rad14 strain (AID 165);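 also: 0% = growth equal to vehicle treated cultures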; settings: S. cerevisiae cln2 rad14 strain, stronger effect = higher value
Summary of the method: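 Strain: cln2 rad14 yeast, altered in cell cycle control and DNA damage repair. Read-out: growth inhibition vs vehicle.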

[10] = NCI Yeast Anticancer Drug Screen. Data for the bub3 strain (AID 167); settings: S. cerevisiae bub3 mutant strain, stronger effect = higher value
Summary of the method: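 Whole-cell yeast assay. The mutant strain was incubated with compounds, and growth inhibition was determined by comparison with vehicle-treated cells.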

[11] = NCI Yeast Anticancer Drug Screen. Data for the wt2 strain (AID 169);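 also: 0% = growth of vehicle-treated yeast cultures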; settings: S. cerevisiae wt2 strain growth inhibition, stronger effect = higher value
Summary of the method: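 Growth of compound-treated yeast is measured and expressed as inhibition relative to vehicle-only controls.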

[12] = NCI Yeast Anticancer Drug Screen. Data for the mlh1 strain (AID 171);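 also: 0% = growth of vehicle-treated control cultures of the same strain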; settings: S. cerevisiae mlh1 strain growth inhibition, stronger effect = higher value
Summary of the method: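 Test agents were incubated with yeast bearing a defined DNA damage repair or cell cycle control alteration; values are growth inhibition normalised to vehicle-treated cultures.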

[13] = NCI Yeast Anticancer Drug Screen. Data for the sgs1 strain (AID 173);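 also: 0% = growth of vehicle-only control cultures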; settings: S. cerevisiae sgs1 mutant, stronger effect = higher value
Summary of the method: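 Strain with an altered DNA repair or cell cycle pathway exposed to compound. Growth then measured. Value = inhibition versus vehicle control.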

[14] = NCI Yeast Anticancer Drug Screen. Data for the mlh1 rad18 strain (AID 175); settings: S. cerevisiae mlh1 rad18 strain growth inhibition, stronger effect = higher value
Summary of the method: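 A repair-deficient yeast strain is exposed to test compound, and growth is scored relative to vehicle-treated controls.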

[15] = NCI Yeast Anticancer Drug Screen. Data for the rad18 strain (AID 177); settings: S. cerevisiae rad18 mutant growth inhibition, stronger effect = higher value
Summary of the method: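 DNA-repair-defective yeast; compound treatment; growth inhibition scored against vehicle.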

[16] = NCI Yeast Anticancer Drug Screen. Data for the mgt1 strain (AID 153); settings: S. cerevisiae mgt1 mutant growth inhibition, stronger effect = higher value
Summary of the method: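 Compounds were applied to mgt1 mutant yeast, and growth was then compared against vehicle-treated control cultures to give percent inhibition.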

[17] = at 5.0 µM (retest, dose inferred, filed as 0.5)
[18] = at 50.0 µM (retest, dose inferred, filed as 5.0)

Measured: growth inhibition

O=C1C(Nc2ccccc2)=C(Oc2ccccc2)C(=O)c2ccccc21
inactive: [1]; at 1.2 µM -3% | [1]; at 3.7 µM -6% | [1]; at 11.0 µM 1% | [1]; at 33.0 µM 23% | [1]; at 100.0 µM 32% | [2]; at 1.2 µM 3% | [2]; at 3.7 µM -10% | [2]; at 11.0 µM 7% | [2]; at 33.0 µM -4% | [2]; at 100.0 µM 14% | [3]; at 1.2 µM 5% | [3]; at 3.7 µM 20% | [3]; at 11.0 µM 28% | [3]; at 33.0 µM 58% | [3]; at 100.0 µM 60% | [4]; at 1.2 µM -6% | [4]; at 3.7 µM -11% | [4]; [17] -1% | [4]; at 11.0 µM -5% | [4]; at 33.0 µM 27% | [4]; [18] 26% | [4]; at 50.0 µM 23.7% | [4]; at 100.0 µM 38% | [5]; at 1.2 µM 2% | [5]; at 3.7 µM 1% | [5]; [17] 3% | [5]; at 11.0 µM 6% | [5]; at 33.0 µM 3% | [5]; [18] 20% | [5]; at 50.0 µM 24.4% | [5]; at 100.0 µM 2% | [6]; at 1.2 µM 13% | [6]; at 3.7 µM 0% | [6]; at 11.0 µM 4% | [6]; at 33.0 µM 9% | [6]; at 100.0 µM -15% | [7]; [17] -2% | [7]; [18] 17% | [7]; at 50.0 µM 16.4% | [8]; at 1.2 µM -6% | [8]; at 3.7 µM -2% | [8]; at 11.0 µM 1% | [8]; at 33.0 µM -1% | [8]; at 100.0 µM -4% | [9]; [17] -7% | [9]; [18] 1% | [9]; at 50.0 µM 5.25% | [10]; at 1.2 µM 3% | [10]; at 3.7 µM 9% | [10]; [17] 16% | [10]; at 11.0 µM 23% | [10]; at 33.0 µM 55% | [10]; [18] 59% | [11]; at 1.2 µM -10% | [11]; at 3.7 µM 0% | [11]; at 11.0 µM 11% | [11]; at 33.0 µM 35% | [11]; at 100.0 µM 29% | [12]; at 1.2 µM -5% | [12]; at 3.7 µM 0% | [12]; at 11.0 µM 1% | [12]; at 33.0 µM 0% | [12]; at 100.0 µM 0% | [13]; at 1.2 µM -7% | [13]; at 3.7 µM -2% | [13]; at 11.0 µM 3% | [13]; at 33.0 µM 15% | [13]; at 100.0 µM 16% | [14]; [17] -3% | [14]; [18] 30% | [14]; at 50.0 µM 58.8% | [15]; at 1.2 µM -4% | [15]; at 3.7 µM 4% | [15]; at 11.0 µM 4% | [15]; at 33.0 µM 14% | [15]; at 100.0 µM 1%
active: [10]; at 50.0 µM 82.5% | [10]; at 100.0 µM 70%

COc1ccc(/C(C)=N/OC(=O)c2c(-c3ccccc3Cl)noc2C)cc1CN1CCOCC1
inactive: [1]; at 1.2 µM 21% | [1]; at 3.7 µM 23% | [1]; at 11.0 µM 19% | [1]; at 33.0 µM 34% | [2]; at 1.2 µM -7% | [2]; at 3.7 µM -10% | [2]; at 11.0 µM -14% | [2]; at 33.0 µM -7% | [2]; at 100.0 µM 39% | [3]; at 1.2 µM -36% | [3]; at 3.7 µM -39% | [3]; at 11.0 µM -41% | [3]; at 33.0 µM -32% | [3]; at 100.0 µM -27% | [16]; at 1.2 µM -3% | [16]; at 3.7 µM -5% | [16]; at 11.0 µM 0% | [16]; at 33.0 µM 36% | [4]; at 1.2 µM -39% | [4]; at 3.7 µM -28% | [4]; [17] 63% | [4]; at 11.0 µM -20% | [4]; at 33.0 µM 21% | [4]; at 50.0 µM 64.7% | [5]; at 1.2 µM -25% | [5]; at 3.7 µM 2% | [5]; [17] 68% | [5]; at 11.0 µM -12% | [5]; at 33.0 µM 7% | [5]; at 50.0 µM 14.3% | [5]; at 100.0 µM 50% | [7]; [17] -16% | [8]; at 1.2 µM -12% | [8]; at 3.7 µM -7% | [8]; at 11.0 µM 8% | [8]; at 33.0 µM 17% | [8]; at 100.0 µM 60% | [9]; [17] 46% | [9]; at 50.0 µM 45.8% | [10]; at 1.2 µM -6% | [10]; at 3.7 µM -7% | [10]; [17] 17% | [10]; at 11.0 µM -18% | [10]; at 33.0 µM 5% | [10]; at 50.0 µM 58.8% | [10]; at 100.0 µM 50% | [12]; at 1.2 µM -22% | [12]; at 3.7 µM -16% | [12]; at 11.0 µM -27% | [12]; at 33.0 µM 14% | [13]; at 1.2 µM -30% | [13]; at 3.7 µM -29% | [13]; at 11.0 µM -19% | [13]; at 33.0 µM 30% | [14]; [17] 53% | [14]; at 50.0 µM 57.4%
active: [1]; at 100.0 µM 75% | [16]; at 100.0 µM 87% | [4]; [18] 88% | [4]; at 100.0 µM 70% | [5]; [18] 98% | [7]; [18] 98% | [7]; at 50.0 µM 74.4% | [9]; [18] 97% | [10]; [18] 97% | [12]; at 100.0 µM 85% | [13]; at 100.0 µM 78% | [14]; [18] 85%
